tim10-1 inh – inhibits growth of tim10-1 mutant yeast; S. cerevisiae tim10-1 ts strain growth, BacTiter-Glo, 24 h; inhibition, % at 20 µM; 330,000 tested, 2.2% active; AID 463190;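 active = inhibition of at least 40%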;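 also: mutant grown at 25 °C; 0% = DMSO wells with yeast and 100% = wells holding no yeast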
tim23-1 inh – inhibits growth of tim23-1 mutant yeast; S. cerevisiae tim23-1 growth, BacTiter-Glo luminescence, 24 h; inhibition, % at 20 µM; 330,000 tested, 1.3% active; AID 463212;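 active = growth inhibition of the mutant yeast at or above 50%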;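 also: temperature-sensitive mutant grown at 25 °C; plate controls were DMSO-treated mutant yeast for no effect and medium wells lacking yeast for full effect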
TIM10 inh – inhibits growth of TIM10 yeast strain; S. cerevisiae TIM10 strain growth, BacTiter-Glo luminescence, 24 h; inhibition, % at 10 µM; 330,000 tested, 1.4% active; AID 463195;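 active = inhibition of 40% or more at the single tested concentration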;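 also: wild-type TIM10 isogenic control strain grown at permissive 25 °C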
PfHsp90 set2 – inhibits growth of yeast expressing Plasmodium falciparum Hsp90; S. cerevisiae expressing PfHsp90, BacTiter-Glo ATP, 48 h; yeast lacking PDR1 and PDR3 efflux regulators; inhibition, % at 9.4 µM; 310,000 tested, 0.32% active; AID 504621;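 active = every replicate shows inhibition above about 80%, whatever the replicate mean, limit read from the data; inconclusive = mean inhibition reaches the set limit but some replicate falls short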;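 also: 0% = DMSO neutral controls and 100% = 20 µM radicicol positive controls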
Rce1 inh – yeast Ras-converting enzyme inhibition; 290,000 tested, 0.27% active; calls only; yeast membranes, quenched prenylated peptide cleavage fluorescence;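 active = fall in fluorescence gain of 50% or more versus controls, with final raw signal at or below 3038400; inconclusive = same 50% fall but final raw signal above 3038400; inactive = fall in fluorescence gain under 50%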;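 also: plate controls were neutral control wells for no effect and wells lacking membranes for full effect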
Target sequence (Q03530 whole entry, looked up): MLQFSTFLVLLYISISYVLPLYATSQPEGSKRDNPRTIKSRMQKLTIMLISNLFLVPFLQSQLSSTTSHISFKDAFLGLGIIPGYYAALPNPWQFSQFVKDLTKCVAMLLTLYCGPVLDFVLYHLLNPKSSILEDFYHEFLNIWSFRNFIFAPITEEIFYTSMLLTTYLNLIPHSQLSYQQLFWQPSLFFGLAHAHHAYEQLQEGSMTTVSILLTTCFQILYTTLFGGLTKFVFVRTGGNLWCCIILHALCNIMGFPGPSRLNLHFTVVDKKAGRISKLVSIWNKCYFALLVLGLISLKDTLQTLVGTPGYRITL
tim10 confirm – TIM10 yeast growth inhibition, confirmed; shares compounds with TIM10 inh; S. cerevisiae tim10 strain growth, BacTiter-Glo luminescence, 24 h; inhibition, % at 10 µM; 4,600 tested, 63% active; AID 463215;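 active = inhibition of yeast growth at or above a set limit in either of two replicates at 10 µM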;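 also: this counterscreen used the strain with wild-type TIM10; 0% = yeast with DMSO and 100% = medium wells lacking yeast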
Starred values were filed as active, the others as inactive; i = inactive; ? = inconclusive; nt = no result given; + = active, no number. The list is not random: actives were taken first. Their share in the collection is about 3.7%.

SMILES	tim10-1 inh	tim23-1 inh	TIM10 inh	PfHsp90 set2	Rce1 inh	tim10 confirm
COc1nc(N)nc(N)c1NS(=O)(=O)c1ccc(C)cc1	-1	12	2	-27	nt	nt
COc1ccc(N(C(=O)c2ccco2)S(=O)(=O)c2ccc(F)cc2)cc1	38	-1	42*	-7	i	17
CC(C)(C)c1nnc(NC(=S)Nc2ccccc2)s1	35	28	45*	32	i	24
CCn1c(=O)c(C(=O)NCc2ccccc2)c(O)c2ccccc21	-43	36	-14	7	i	nt
O=C1CSC(c2cn(-c3ccccc3)nc2-c2cc3ccccc3oc2=O)N1Cc1ccco1 (stereo not given)	33	27	42*	nt	+	8
O=C(Nc1cnc2ccccc2c1)c1ccncc1	12	7	-15	-28	i	nt
N/C(=N\NC(=O)c1ccccc1)c1cc2ccccc2oc1=O	-4	12	48*	-9	i	17
Clc1ccc(-c2noc(CSc3nnc(-c4ccncc4)n3-c3ccccc3)n2)cc1	15	25	48*	12	i	36*
OCCNc1ncnc2c1cnn2Cc1ccccc1	nt	nt	nt	3	i	nt
COc1ccc(CCNC(=S)NC(=O)c2ccccc2)cc1C	23	31	45*	-10	i	50*
COC(=O)N/N=C/c1ccc(-c2ccccc2Cl)o1	-10	36	-8	-13	i	nt
COc1ccc(C2/C=C\CN(Cc3ccco3)CC(=O)N2Cc2ccc(F)cc2)cc1 (stereo not given)	21	-4	0	nt	i	nt
Cc1cc(C(=O)CCl)c(C)n1Cc1ccco1	38	34	46*	nt	i	34*
CN(CC1COc2ccccc2O1)C(=S)Nc1ccccc1F (stereo not given)	28	43	41*	12	i	26
COc1ccccc1NC(=O)Nc1cc(F)ccc1F	29	40	46*	-15	nt	9
Nc1nc2ccccc2n1/N=C/c1ccc(Br)cc1	19	36	44*	3	i	30
CCCC(=O)N1CCN(c2ccc(NC(=O)c3cccs3)cc2Cl)CC1	11	31	46*	4	i	17
Cc1cc(C(=O)COC(=O)c2cccnc2Cl)c(C)n1-c1c(C)n(C)n(-c2ccccc2)c1=O	21	9	-3	6	nt	nt
Nc1c(C(=O)Nc2ccccc2F)sc2nc(-c3ccco3)ccc12	18	6	41*	-44	i	19
Cc1cc(-c2ccc(N3CCOCC3)cc2)nc2ccccc12	28	48	58*	-18	i	64*
O=C(NNC(=O)c1ccc(-n2cncn2)c([N+](=O)[O-])c1)c1cccc(Cl)c1	-4	1	-4	nt	i	nt
CC(=O)c1ccc(OCCOc2ccc([N+](=O)[O-])cc2)cc1	18	38	5	10	i	nt
O=C(/C=C/c1ccc2c(c1)OCO2)NCCSCc1ccc(Cl)cc1Cl	37	13	41*	-31	i	3
Cc1ccc(OC(C)C(=O)N/N=C/c2ccccn2)cc1 (stereo not given)	18	10	8	11	i	nt
Cc1cccc(NNC(=S)Nc2c(C)cccc2C)c1	23	42	45*	-80	i	36*
SMILES	tim10-1 inh	tim23-1 inh	TIM10 inh	PfHsp90 set2	Rce1 inh	tim10 confirm
CC1CC(C)CN(CCOc2ccc(Br)cc2)C1 (stereo not given)	8	12	7	8	i	nt
COC(=O)CCC(C)N1CCC(Oc2ccc(C(=O)N3CCCC3)cc2)CC1 (stereo not given)	2	5	1	15	i	nt
Nc1c(C(=O)NCc2ccccc2)c2nc3ccccc3nc2n1CCCN1CCOCC1	27	0	20	9	i	nt
CC(=O)/C(=C/c1ccc(N(C)C)cc1)C(=O)c1ccccc1	15	18	41*	17	i	-17
Cc1cccc(NC(=S)N2CCC(NC(=O)C3CCCCC3)CC2)c1	1	-4	-14	23	i	nt
CC(=O)Nc1ccc(-c2nnn(CC(=O)c3ccccc3)n2)cc1Cl	-3	20	47*	0	i	36*
COc1ccccc1-n1cnnc1SCC(=O)c1c[nH]c2ccccc12	18	-4	8	-16	i	nt
CC(C)COP(=O)(OCC(C)C)C(Nc1ccccc1)c1ccccc1 (stereo not given)	32	38	41*	-27	i	34*
Nc1c(C(=O)N/N=C/c2ccc(Cl)cc2)cnn1-c1ccccc1	-16	-19	-16	-31	i	nt
CCCn1nnnc1NCc1ccccc1C	-30	-5	-15	-11	i	nt
Cc1cccc(N2CCN(C(c3ccccc3)c3nnnn3C(C)(C)C)CC2)c1C (stereo not given)	19	17	41*	-17	i	4
C=CCn1c(C)cc(C(=O)COC(=O)CNC(=O)c2ccccc2)c1C	4	-5	-2	-13	i	nt
N#C/C(=C\c1ccccc1)C(=O)NC1CC1	14	28	23	-1	i	nt
Fc1ccccc1NC(=S)NN(Cc1ccccc1)c1ccccc1	33	42	44*	-44	i	38*
CCOc1ccc(C(=O)O/N=C(\N)c2ccc([N+](=O)[O-])cc2)cc1OCC	28	13	2	-9	i	nt
CCc1ccccc1NC(=S)NCCSc1ccc(Cl)cc1	35	18	55*	11	i	40*
CCN1C(=O)C(=Cc2cccc(OC)c2Oc2ccc([N+](=O)[O-])cc2[N+](=O)[O-])SC1=S	25	42	44*	-16	i	6
O=C(Nc1ccc2ccccc2c1)C(c1ccccc1)C1CCCC1 (stereo not given)	20	7	44*	-11	i	24
COc1ccc(C2(O)CCN(CC(=O)Nc3nc(-c4ccccc4)cs3)CC2)cc1	35	47	52*	47	i	43*
O=C(CSCc1ccc(Cl)cc1)Nc1ccc(S(=O)(=O)N2CCCCCC2)cc1	35	40	41*	-11	i	-23
CC(=O)c1ccc(OC(=O)CCc2ccccc2)cc1	9	24	6	24	i	nt
O=C(CCc1ccccc1)NC(=S)Nc1cccc(Br)c1	37	42	48*	1	i	-16
Cc1ccc(/C=C/C(=O)c2c(C)nc3ccccn23)cc1	37	35	39	-38	i	nt
O=C(NC1CC(=O)N(c2cccc(F)c2)C1)C(=O)c1c[nH]c2ccccc12 (stereo not given)	-4	-11	97*	nt	i	-2

Assay outcomes as filed in PubChem BioAssay.
